Source: PubChem
S1P4 ag = human S1P4 receptor agonism | 220,000 compounds, 0.35% hits | O95977 | S1P4-expressing cell line, agonist reporter assay | activation, % at 4.98 µM | AID 1509; in the data active = activation above about 11%
EP2 antag = EP2 receptor (human) inhibition. 260,000 compounds, 0.52% hits. AID 1422. inhibition, % at 25 µM. C6 glioma cells expressing human EP2, cAMP TR-FRET; cells stimulated with saturating PGE2. P43116;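 active = percent inhibition above 40 after rounding to a whole number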;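 note: rat C6 glioma host cells with rolipram phosphodiesterase inhibitor present; the protocol text gives 20 µM as final concentration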
Target sequence (P43116 whole entry, looked up): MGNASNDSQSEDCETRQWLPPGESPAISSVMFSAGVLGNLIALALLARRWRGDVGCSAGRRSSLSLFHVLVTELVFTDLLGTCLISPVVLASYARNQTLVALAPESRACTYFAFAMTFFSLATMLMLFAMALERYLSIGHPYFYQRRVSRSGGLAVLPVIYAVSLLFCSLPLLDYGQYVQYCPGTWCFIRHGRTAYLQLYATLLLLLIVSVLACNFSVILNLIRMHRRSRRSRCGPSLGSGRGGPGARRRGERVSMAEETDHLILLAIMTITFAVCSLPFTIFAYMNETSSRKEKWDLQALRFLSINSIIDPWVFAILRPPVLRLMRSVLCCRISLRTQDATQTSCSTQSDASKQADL
Insulin prom inh = TRM-6 insulin promoter activity inhibition; inhibition, % at 2 µM; TRM-6 cells (human fetal islet line), insulin promoter-eGFP reporter, imaging; reporter expression induced with tamoxifen; 130,000 compounds, 0.9% hits;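 active = inhibition above the mean plus 3 SD, with well images judged a real hit on visual review, cut at about 60% in these data, passing the limit was not always enough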
S1P3 antag = antagonists of human S1P3 receptor | CHO S1P3 NFAT-BLA reporter, FRET fluorescence, antagonist mode | inhibition, % at 4.98 µM | 170,000 compounds, 0.27% hits | Q99500 | AID 485;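 active = inhibition above the plate cutoff, the mean inhibition of test wells on that plate plus 3 SD, cut at about 28% in these data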;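 note: cells challenged with S1P at its EC80 of 0.8 µM; blue over green emission ratio from cleaved BLA substrate after 4 h stimulation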
EP2 mod = modulators of human EP2 prostaglandin E2 receptor; 260,000 compounds, 0.83% hits; EP2-expressing cells, cAMP HTRF FRET, PGE2 co-stimulation; P43116; induction, % at 25 µM;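 active = compounds whose cAMP rise, as percent of the full-agonist control response, exceeds 60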;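 note: rat C6 glioma line stably carrying human EP2 under a CMV promoter; the protocol text gives 20 µM as final concentration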
S1P4 antag = antagonists of human S1P4 receptor | O95977 | inhibition, % at 4.98 µM | S1P4-expressing cells, antagonist mode, reporter read-out | AID 1510 | 220,000 compounds, 0.26% hits; in the data active = inhibition above about 29%
Numbers stand for hits. Hits are enriched below; roughly 2.4% of the tested compounds scored in any of these assays.

What do the screens show for `Cn1cc([N+](=O)[O-])c(C(=O)N/N=C/c2ccc3c(c2)OCO3)n1`?
S1P4 ag: inactive; EP2 antag: inactive; Insulin prom inh: 78; S1P3 antag: inactive; EP2 mod: inactive; S1P4 antag: inactive

What do the screens show for `O=C(O)Cn1c(SCc2ccccc2)nc2ccccc21`?
S1P4 ag: inactive; EP2 antag: inactive; Insulin prom inh: inactive; EP2 mod: inactive; S1P4 antag: inactive

What do the screens show for `COc1ccc(/C=N/Nc2nccnc2Cl)cc1`?
S1P4 ag: inactive; EP2 antag: inactive; Insulin prom inh: 83.3; EP2 mod: inactive; S1P4 antag: inactive

What do the screens show for `O=C(CSc1ncccn1)N1CCN(S(=O)(=O)c2ccccc2)CC1`?
S1P4 ag: inactive; EP2 antag: inactive; S1P3 antag: inactive; EP2 mod: inactive; S1P4 antag: inactive

Results for O=C(CSc1nc2ccccc2s1)c1sc2sc3ccccc3[n+]2c1O ?
EP2 antag: 66; EP2 mod: inactive

Results for O=C(CN1CCC(n2cnc3cccnc32)CC1)N1CCOCC1 ?
EP2 antag: inactive; EP2 mod: inactive

Results for O=C1C2CCCN2C(c2cccc(F)c2)N1c1cccc(Cl)c1 (stereo unspecified) ?
S1P4 ag: inactive; EP2 antag: inactive; S1P3 antag: 68; EP2 mod: inactive; S1P4 antag: inactive

Results for Cc1cc(SCC(=O)N/N=C/c2ccc(O)c(O)c2)c(C)cc1Br ?
S1P4 ag: inactive; EP2 antag: 50; Insulin prom inh: inactive; EP2 mod: inactive; S1P4 antag: inactive

Results for Cc1cc(/C=N/n2cnnc2)c(C)n1-c1ccc(OCc2ccc(F)cc2)cc1 ?
S1P4 ag: inactive; EP2 antag: inactive; Insulin prom inh: inactive; S1P3 antag: 76.9; EP2 mod: inactive; S1P4 antag: inactive

What do the screens show for `COc1ccc2[nH]c(=O)c(CN(Cc3ccccc3)S(=O)(=O)c3ccc4c(c3)OCCO4)cc2c1`?
EP2 antag: inactive; EP2 mod: inactive

What do the screens show for `COc1ccc(NC(=O)Cc2ccc(Cl)c(Cl)c2)cn1`?
S1P4 ag: inactive; EP2 antag: inactive; Insulin prom inh: inactive; S1P3 antag: inactive; EP2 mod: inactive; S1P4 antag: inactive

How did Cc1cccc(NC(=O)CN2C(=O)N/C(=C/c3cc(C)n(C)c3C)C2=O)c1 do in these assays?
S1P4 ag: inactive; EP2 antag: inactive; Insulin prom inh: 83; S1P3 antag: inactive; EP2 mod: inactive; S1P4 antag: inactive

Results for Cc1cc(C)nc(N2CCC(CNC(=O)C3CCCO3)CC2)n1 (stereo unspecified) ?
EP2 antag: inactive; EP2 mod: inactive

Results for COc1ccc(C2CCN(CC(=O)Nc3nc(C)cs3)CC2)cc1 ?
EP2 antag: inactive; EP2 mod: inactive

What do the screens show for `O=C1NC2(CCN(C(=O)C3(c4ccccc4)CCCC3)CC2)Oc2ccccc21`?
EP2 antag: inactive; EP2 mod: inactive

Results for CN(C)c1nc(NCc2ccccc2)nc(SCC(=O)Nc2ccccc2)n1 ?
S1P4 ag: inactive; EP2 antag: inactive; EP2 mod: inactive; S1P4 antag: inactive

What do the screens show for `CC(C)(C)c1nnc(NC(=O)/C=C/c2ccc3c(c2)OCO3)s1`?
EP2 antag: inactive; EP2 mod: inactive

Results for CC(=O)c1cccc(S(=O)(=O)N2CCCC(c3nc(-c4cccs4)no3)C2)c1 (stereo unspecified) ?
EP2 antag: inactive; EP2 mod: inactive

How did Cn1ccc(=S)c2ccccc21 do in these assays?
S1P4 ag: inactive; EP2 antag: inactive; Insulin prom inh: 89; S1P3 antag: inactive; EP2 mod: inactive; S1P4 antag: inactive

How did Cc1noc(C)c1CSc1nc2[nH]ncc2c(=O)n1-c1ccccc1 do in these assays?
S1P4 ag: inactive; EP2 antag: inactive; Insulin prom inh: inactive; S1P3 antag: inactive; EP2 mod: inactive; S1P4 antag: inactive

Results for CC(C)c1ncc(CN2CCC(O)(c3ccc4c(c3)OCO4)CC2)cn1 ?
EP2 antag: inactive; EP2 mod: inactive

Results for CCc1[nH]nc2c1C(c1ccc(Br)s1)C(C#N)=C(N)O2 (stereo unspecified) ?
S1P4 ag: inactive; EP2 antag: 44; Insulin prom inh: inactive; EP2 mod: inactive; S1P4 antag: inactive
